Most compounds without a hit are left out; they make up all but 10% or so of the library.
Luc counter – Counterscreen for Luciferase (Kinase-Glo TM) Inhibition; Luciferin 4-monooxygenase (Photuris pensylvanica), Q27757; Kinase-Glo luciferase, ATP luminescence, 8 min; Potency, µM (top dose mostly 38.3 µM), usual class: inhibitors; 200,000 compounds, 0.28% hits; AID 1379, 2008; active means well fitted inhibition curve with a large enough effect; inconclusive means small, poorly fitted or top-dose-only effect; further: nearly all actives have a fitted effect of over 60% in size
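Compound is pinned into ATP-containing buffer (10 uM ATP, imidazole pH 7.2, 7 mM MgCl2). Kinase-Glo luciferase reagent is then added. Light output is recorded following an 8-min room-temperature incubation.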
ALDH1A1 inh – qHTS Assay for Inhibitors of Aldehyde Dehydrogenase 1 (ALDH1A1); Potency, µM (highest dose often 75.3 µM), most hits filed as inhibitors; Aldehyde dehydrogenase 1A1 (Homo sapiens), P00352; 220,000 compounds, 7.3% hits; Purified ALDH1A1, NADH fluorescence, propionaldehyde substrate
HPGD inh – qHTS Assay for Inhibitors of HPGD (15-Hydroxyprostaglandin Dehydrogenase). 15-hydroxyprostaglandin dehydrogenase [NAD(+)] (Homo sapiens), P15428. purified HPGD, NADH fluorescence kinetic, PGE2 substrate. Potency, µM, hits mostly inhibitors. 150,000 compounds, 4.3% hits. AID 894, 2007
Target sequence (P15428 whole entry, looked up): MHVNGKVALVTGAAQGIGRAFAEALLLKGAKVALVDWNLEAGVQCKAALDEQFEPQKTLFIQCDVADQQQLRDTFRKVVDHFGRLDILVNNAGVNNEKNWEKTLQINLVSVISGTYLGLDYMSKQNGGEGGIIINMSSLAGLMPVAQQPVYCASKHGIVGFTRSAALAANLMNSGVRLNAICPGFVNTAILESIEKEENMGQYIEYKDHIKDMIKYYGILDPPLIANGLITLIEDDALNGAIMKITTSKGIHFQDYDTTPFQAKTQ
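NADH formation kinetics: reaction with 30 uM PGE2 and 1 mM NAD+ (final), 20 nM enzyme, Tris-HCl pH 8 with Tween 20, after 15 min compound preincubation at room temperature. Fluorescence change, last versus first of five reads.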
PNC assembly inh – High Content Assay for Compounds that inhibit the Assembly of the Perinucleolar Compartment; 140,000 compounds, 3.1% hits; PC3M PTB-GFP, PNC prevalence imaging, 16 h; stronger effect = lower value; activity change (PNC), negative = inhibition, % at 10 µM; AID 2417, 2010;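 active means readout at or below -70, meaning at least 70% loss of cells showing the perinucleolar compartment, a nuclear body marking cancer cells; inconclusive means readout between -30 and a set limit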
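PC3M cells stably expressing PTB-GFP, 750–1000 cells/well, treated 16 h at 37 °C with compound (23 nl of library stock), in duplicate. After paraformaldehyde fixation and Hoechst stain, imaged at 20x; PNC prevalence scored by image analysis.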
Lamin A splicing – qHTS Assay for Modulators of Lamin A Splicing; 200,000 compounds, 0.01% hits; HeLa LMNA splicing GFP/RFP minigene ratio, 48 h; AID 1487, 2009; Potency, µM (series often up to 46.1 µM), usual class: inhibitors; active means well fitted inhibition curve with a large enough effect in the signal ratio, with a control signal flat, not every such curve was filed as active; inconclusive means small, poorly fitted or top-dose-only effect, or effect the other way, or a change in a side signal; the % refers to the signal ratio
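S3 HeLa cells stably expressing lamin A-EGFP splicing minigene plus DsRed2, 600 cells/well, 48 h compound exposure at 37C. Laser-scanning cytometry; analysed as GFP (500-530 nm)/RFP (575-640 nm) total intensity ratio; 0.5% DMSO vehicle.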
A number is an active result; – = inactive; ? = inconclusive; · = not tested or not shown; [ ] = remark or other dose. Unless noted, the call rests on the fitted dose curve; in most records, active means well fitted inhibition curve with a large enough effect (not every such curve was filed as active); inconclusive means small, poorly fitted or top-dose-only effect, or another doubt; inactive means no such curve, though single readings can be large or run the other way.

SMILES	Luc counter	ALDH1A1 inh	HPGD inh	PNC assembly inh	Lamin A splicing
CC(=O)Nc1ccc(C(=O)CSc2ncn(-c3ccccc3)n2)cc1	–	?	13µM	–	–
C[C@H]1O[C@H](O[C@H]2[C@H](O)[C@@H](O)[C@@H](O[C@H]3[C@H](O)[C@@H](O)C(O)O[C@@H]3CO)O[C@@H]2CO)[C@H](O)[C@@H](O)[C@@H]1N[C@H]1C=C(CO)[C@@H](O)[C@H](O)[C@H]1O (some centres undefined)	·	·	·	·	–
O=C(Nc1cc(S(=O)(=O)N2CCOCC2)ccc1N1CCCCC1)c1cc(-c2ccccn2)nc2ccccc12	–	7.1µM	·	·	·
Cc1cc(C)n(CCc2nc3c4ccccc4n(CC#N)c(=O)n3n2)n1	–	11µM	–	–	–
CCCCN(CC)C(=O)CN1C(=O)c2ccccc2C1=O	–	–	–	–	–
COC(=O)c1cc(C)nc2c1c(=O)nc(SCc1ccccc1C)n2C1CC1	·	·	·	·	–
CC(C)NS(=O)(=O)c1ccc(OCC(=O)Nc2ccc3c(c2)OCO3)cc1	–	?	·	·	·
N#CC1=C(Nc2ccccc2)SC=C(c2ccccc2)N=C1N1CCOCC1	–	25µM	–	–	–
COc1ccc(NC(=O)COCc2cc(-c3ccc4c(c3)OCO4)on2)cc1	·	·	·	·	–
O=C(c1ccco1)N1CCC2(CCCN(C(c3ccccc3)c3ccccc3)C2)CC1	–	?	–	·	·
COC(=O)c1scc(-c2ccc(C)cc2)c1S(=O)(=O)Nc1cc(OC)c(OC)c(OC)c1	·	·	·	·	–
O=[N+]([O-])c1ccc(Nc2nc(Cl)nc(NCCO)n2)cc1	–	–	·	·	·
Nc1cc(N)nc(SCC(=O)c2ccc3c(c2)NC(=O)CO3)n1	–	–	·	·	·
CCN(CC)S(=O)(=O)c1ccc2c(c1)nc(CCC(=O)OCC(=O)Nc1c(F)cccc1F)n2C	–	10µM	–	–	–
COc1ccccc1NS(=O)(=O)c1ccc(O)c(NC(=S)NCC2CCCO2)c1 (centres undefined)	·	5.6µM	·	·	–
O=C1CC2(CCCC2)CC(=O)N1CCNC[C@H]1COc2ccccc2O1	–	?	–	·	·
Cc1ccc(S(=O)(=O)/N=C2/C=C(Sc3ncn[nH]3)C(=O)c3ccccc32)cc1	–	12.6µM	0.891µM	–	?
Cc1ccc(N(CC(=O)NCCSCc2ccco2)S(C)(=O)=O)cc1	–	8.91µM	–	–	–
COc1ccc(-c2cn3nc(N4CCCC(C(=O)Nc5ccccc5F)C4)sc3n2)cc1 (centres undefined)	·	·	·	·	–
Cc1ccc(OC(=O)c2cc(-c3ccc4c(c3)OCCO4)on2)cc1C	·	·	·	·	–
Cc1ccc(-c2n[nH]c(=O)c3ccccc23)cc1S(=O)(=O)NCCO	–	–	14µM	?	–
O=C[C@@H]1CCCN1C(=O)[C@@H]1CCCN1C(=O)OCc1ccccc1	·	7.94µM	·	·	·
O=C(c1ccccc1)N1CCN(c2ccc([N+](=O)[O-])c(NCc3cccnc3)c2)CC1	–	11µM	–	–	–
CCCCNC(=S)Nc1ccc2nc3n(c(=O)c2c1)CCCCC3	–	–	14.1µM	–	?
Cc1nc(-c2ccc(C(F)(F)F)cc2)sc1C(=O)NN	·	1.1µM	·	·	·
SMILES	Luc counter	ALDH1A1 inh	HPGD inh	PNC assembly inh	Lamin A splicing
O=C1NC(=O)/C(=C\c2ccc(Oc3ccc([N+](=O)[O-])cn3)cc2)S1	–	?	13µM	–	?
CC1(C)Cc2c(sc3c2c(=N)n(Cc2ccco2)c(=O)n3Cc2ccccc2)CO1	–	?	–	–	–
CCOc1ccc(/C=C2\SC(N3CCc4ccccc4C3)=NC2=O)cc1	–	–	22µM	–	–
CCCCCC1CC(CC(=O)Nc2nncs2)C(=O)O1 (centres undefined)	–	–	–	-100.0	–
CC(C)C(=O)Nc1ccc(C(=O)c2ccccc2)cc1	–	?	14µM	?	–
CCCn1c(-c2ccc(F)cc2)nc2c(NCCN3CCCCC3)nc(C)nc21	–	?	?	·	·
COC(=O)c1c(NC(=O)C(C)(C)C)sc2c1C(C(=O)OC)CC2 (centres undefined)	–	?	?	–	–
CC(NC(=O)CCN1C(=O)c2ccccc2C1=O)c1ccc2c(c1)CCCC2 (centres undefined)	–	?	–	-113	–
COc1ccc(C)cc1NC(=O)Cn1c(=O)ccc2cc(S(=O)(=O)N3CCC(C)CC3)ccc21	·	·	·	·	–
Cc1cc(C)nc(-n2nc(C)cc2NC(=O)CNCc2ccccc2)n1	–	8.9µM	–	–	–
CC(=O)Nc1ccc(NC(=O)CSc2nnc(-c3ccco3)n2Cc2ccco2)cc1	–	20µM	–	–	–
CN(C)C(=O)c1ccc(-c2nccc(NCc3cccnc3)n2)cc1	–	–	14µM	·	–
COC(=O)Cc1ccc(NC(=S)Nc2cccc(C)n2)cc1	–	–	·	·	·
Cc1cc(SCC(=O)OCC(=O)N2CCN(C(=O)c3ccco3)CC2)c(C)cc1Br	–	32µM	–	–	–
CCCN1C(=O)SC(CC(=O)Nc2ccc(C)cc2)C1=O (centres undefined)	–	22µM	–	-100	–
CC1(C)CC(=O)c2sc(NC(=O)c3ccccc3)nc2C1	–	2.8µM	·	·	·
COc1ccccc1NC(=O)N1CCCC1C(=O)Nc1ccc2c(c1)OCO2 (centres undefined)	–	–	–	–	–
CCc1cccc(NC(=O)C2Cc3ccccc3N2C(=O)c2ccccc2)c1 (centres undefined)	·	·	·	·	–
CCc1c2c(nc3ccc(OC)cc13)OC(CC)C2 (centres undefined)	–	–	–	·	·
Cn1cnc2cc(NC(=O)c3ccco3)ccc21	–	–	–	?	–
COC(=O)c1c(-c2cc(OC)c(OC)c(OC)c2)c2ccc(OCc3ccccn3)cc2c(=O)n1-c1ccc(N)cc1	–	–	–	·	?
CC1(C)CC(=O)/C(=C\c2cccc([N+](=O)[O-])c2)C(C)(C)N1	–	–	–	?	?
COCCNc1nc2c(c(=O)n(C)c(=O)n2C)n1Cc1cccc(C)c1	–	–	–	–	?
CC1(CN2CCC(n3c(=O)[nH]c4ccccc43)CC2)OCc2ccccc2-n2cccc21 (centres undefined)	–	–	–	·	·
O=C(Nc1ccccn1)C(NS(=O)(=O)c1cccc2nsnc12)c1ccccc1 (centres undefined)	–	?	31.6µM	–	–
SMILES	Luc counter	ALDH1A1 inh	HPGD inh	PNC assembly inh	Lamin A splicing
COc1cccc(/C=C2\SC(=S)NC2=O)c1OS(=O)(=O)c1ccc(NC(C)=O)cc1	–	?	25µM	–	–
Cc1cccc(CN2C(=O)CC(c3ccc(Cl)cc3)c3c(C)nn(-c4nc(C)cc(C)n4)c32)c1 (centres undefined)	·	·	·	·	–
CCOC(=O)C1C(=O)CC(C)(O)C(C(=O)OCC)C1c1ccc(N(CC)CC)cc1 (centres undefined)	–	–	–	-119	–
CCCOc1ccc(-c2nc(=S)[nH][nH]2)cc1	–	?	13µM	–	–
COC(=O)c1ccc(C2C(C(=O)OC(C)C)=C(C)N=C3SCCC(=O)N32)cc1 (centres undefined)	–	–	–	-90	–
CCC(C)(C)n1nnnc1C(c1cccs1)N1CCc2ccccc21 (centres undefined)	–	14µM	–	–	?
CC1(C)CC(=O)C(C(C2=C(O)CC(C)(C)CC2=O)c2ccc(Cl)c([N+](=O)[O-])c2)C(=O)C1 (centres undefined)	–	–	·	·	–
Cc1cc2c(C)nc(Cc3ccccc3)nc2o1	–	8.91µM	–	–	–
CN(C)c1ccc(/C=C2\C(=O)Nc3ccccc32)cc1	–	7.1µM	?	·	28µM

Bioassay records deposited in PubChem BioAssay by National Center for Advancing Translational Sciences (NCATS).
